HSP90 inh: blocks HSP90-mediated luciferase refolding in reticulocyte lysate | 0.91% of 290,000 active | inhibition, % at 5.6 µM | Rabbit reticulocyte lysate, luciferase refolding luminescence, 3 h | AID 1789;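 active = inhibition above the screen-wide mean plus 3 SD, computed separately per campaign, cut at about 16% in these data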;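 note: 0% = DMSO wells and 100% = 60 µM geldanamycin wells; inhibitors lower the luminescence because luciferase stays unfolded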
EBV LMP1 NFkB: reduces LMP1-driven NF-kappaB luciferase signal. LMP1-induced NF-kappaB luciferase reporter cells, luminescence. inhibition, % at 12.5 µM. 0.69% of 350,000 active. AID 504558; in the data active = inhibition above about 41%; inconclusive = no clear call, values can overlap the other calls;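 note: 0% = neutral control wells and 100% = reference inhibitor control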
aDG glyco act: alpha-DG glycosylation activation; Pro5-aDG cells, alpha-DG glycosylation AlphaScreen (IIH6); 0% Pro5, 100% B10-LARGE cell signal; activation, % at 10 µM; 0.22% of 360,000 active;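 active = activation of at least 8% versus controls, or a plate z-score of at least 8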;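 note: Pro5 are CHO cells carrying HIG-tagged alpha-DG that lacks glycosylation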
TWEAK-Fn14 inh: blocks TWEAK-Fn14 interaction in a reporter cell assay. 2% of 360,000 active. AID 1159606. inhibition, % at 10 µM. TWEAK-stimulated Fn14 reporter cells, luciferase luminescence, 8 h; in the data active = inhibition above about 50%
TROY NFkB inh: TROY signaling inhibition | 0.98% of 360,000 active | Q293 LMP1-TROYcd NF-kB luciferase reporter, 4 h | AID 1347056 | inhibition, % at 10 µM;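 active = compounds whose plate-normalised and pattern-corrected inhibition of the luciferase reporter signal at the single screening dose is 50% or more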
LGR2 antag: blocks bursicon-induced cAMP signaling via Drosophila LGR2; AID 720647; inhibition, % at 9.99 µM; 0.35% of 380,000 active; HEK293 LGR2, CRE-luciferase, bursicon-stimulated, 4 h;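 active = drop in luminescence signal, shown as inhibition above about 50% in the replicate tests, limit read from the data, passing the limit was not always enough; inconclusive = probably only some replicates passing the limit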;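 note: agonist challenge used bursicon conditioned medium at about half maximal strength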
* = called active by the depositor; ? = inconclusive; / = no result shown. Rows were chosen to be rich in hits. Some 2.6% of all compounds tested hit in one or more screens of this group.

SMILES	HSP90 inh	EBV LMP1 NFkB	aDG glyco act	TWEAK-Fn14 inh	TROY NFkB inh	LGR2 antag
Cc1csc(=NC(=O)c2ccccc2)n1C	11	-12	0	2	-32	/
Nc1cc(=O)[nH]c(SCCSc2ccccc2F)n1	6	3	0	-10	-37	-2
COc1cccc2c1OC1(C)CC2NC(=O)N1c1cccc(C(=O)Nc2ccc3c(c2)OCCO3)c1 (stereo not drawn)	2	8	0	83*	31	-19
COc1ccccc1C(=O)Nc1ccc2c(c1)OCO2	2	-41	0	-31	-39	-57
CCCN1CN(CCc2ccccc2)CNC1=S	4	-1	0	104*	-11	2
COC(=O)c1sc(NC(=O)c2ccc(C)o2)nc1C	10	-8	0	-3	-36	-58
COc1ccccc1CNc1nc2cc(-c3ccc(OC)c(OC)c3)sc2c(=O)n1C	/	/	0	77*	44	-5
O=c1c2c(nc3cc(-c4ccccc4Cl)[nH]n13)CCS2	-2	-14	0	63*	-2	-56
CCc1cccc(CC)c1NC(=O)C1CC(=O)N(c2ccc3c(c2)OCCO3)C1 (stereo not drawn)	1	3	0	69*	22	/
Cc1ccc(OCC(=O)N2CCN(c3nnc(-c4ccc(C)cc4)c4ccccc34)CC2)cc1	3	20	2	51*	59*	/
CN(C)C(=O)c1cccc(-c2cnc3c(NC=O)cc(-c4cccc(C(F)(F)F)c4)cn23)c1	/	/	0	63*	34	16
O=C(C[C@@H]1C[C@H]2c3cc(NS(=O)(=O)c4ccc(F)cc4)ccc3O[C@H]2[C@@H](CO)O1)NC1CCCC1	/	/	/	/	/	4
CC=Cc1ccc2n(c1=O)C[C@@H]1[C@@H](CO)[C@H](C(=O)NCCC)[C@H]2N1CCC(F)(F)F (mixture of isomers)	/	/	/	/	/	3
CCCNC(=O)NC[C@H]1[C@@H](c2ccc(C3=CCCCC3)cc2)[C@H](CO)N1C(C)=O	/	/	/	/	/	-7
O=C(C[C@H]1CC[C@@H](NC(=O)Nc2ccccc2F)[C@H](CO)O1)NCc1ccc(F)cc1	/	/	/	/	/	10
COc1ccccc1-c1cn(CC[C@@H]2CC[C@H](NC(=O)CCN3CCCCC3)[C@@H](CO)O2)nn1	/	/	/	/	/	9
COCc1cn(CC[C@H]2CC[C@@H](NC(=O)Nc3ccc4c(c3)OCO4)[C@H](CO)O2)nn1	/	/	/	/	/	-10
Clc1ccc(CSc2nnc(-c3ccc4c(c3)OCO4)o2)cc1	2	-7	0	-23	-35	12
Cc1cccc(-n2c(SCC(N)=O)nc3c(c2=O)C2(CCCC2)Cc2ccccc2-3)c1	7	4	0	33	50*	14
O=C(CCNS(=O)(=O)c1ccc(Br)cc1)Nc1cccc(F)c1	-5	-8	0	99*	4	-5
O=S(=O)(c1ccccc1)N1CC[C@@H]2[C@H](CO)Nc3ccc(C#CC4CCCCC4)cc3[C@@H]21	/	/	/	/	/	-7
COc1ccc(C[C@H]2CN3C(=NC[C@@H]3Cc3ccccc3)N2CCNC(=O)CCC2CCCCC2)cc1	10	0	2	-19	-8	82*
O=c1cc(NCc2ccccc2)nc2ccccn12	-4	-20	0	-11	-37	-35
COc1ccc(-c2csc(NC(=O)c3ccccc3NS(=O)(=O)c3ccc(C)cc3)n2)cc1	0	5	0	93*	70*	33
O=C(Nc1ccc2nccnc2c1)Nc1ccccc1Cl	6	-11	0	-12	-30	-40
SMILES	HSP90 inh	EBV LMP1 NFkB	aDG glyco act	TWEAK-Fn14 inh	TROY NFkB inh	LGR2 antag
Cc1cnn(C(=O)Cn2nc(C(F)F)c(Br)c2C)c1	/	-2	0	4	68*	-3
COc1ccc(-c2c(C)nc3c(-c4ccccn4)cnn3c2N)cc1	14	-71	2	56*	59*	-159
O=C(Nc1ccc(N2CCCCC2)cc1)c1ccccc1	28*	2	0	21	18	/
COCC(=O)Nc1ccc2c(c1)OC[C@H](C)N(C(=O)C1CCCC1)C[C@@H](C)[C@@H](OC)CN(C)C2=O	/	/	/	/	/	-16
Cc1cc(NC(=O)CCCSc2nc(-c3ccco3)cc(C(F)(F)F)n2)n(-c2ccccc2)n1	4	-9	0	62*	/	/
CO[C@@H]1CN(C)C(=O)c2ccc(NC(=O)NC(C)C)cc2OC[C@@H](C)N(C(=O)CC2CC2)C[C@H]1C	/	/	/	/	/	-6
COc1ccc(NC(=O)/C(Cl)=C(/Cl)S(=O)Cc2ccccc2)cn1 (stereo not drawn)	6	83*	-1	98*	63*	/
COCC(=O)N1[C@H](CO)[C@H](c2ccccc2)C12CN(C(=O)Nc1ccccc1F)C2	/	/	/	/	/	-6
N#C[C@H]1[C@H](c2ccccc2C2=CCCCC2)[C@@H](CO)N1C(=O)NC1CCCCC1	/	/	/	/	/	5
COCC(=O)N1CC2(C1)[C@@H](c1ccc(-c3ccccc3)cc1)[C@H](CO)N2C(=O)COC	/	/	/	/	/	0
COC(=O)CSc1ncnc2c1sc1nc3c(cc12)COC(C)(C)C3	2	51*	0	12	2	4
COc1ccccc1C(=O)NCCC(=O)Nc1nc2ccccc2[nH]1	/	6	0	32	13	7
N#C/C(=N/Nc1ccc(OC(F)(F)F)cc1)C(N)=S	-1	34	0	80*	49	33
CC(c1ccco1)N(C(=O)c1ccccc1NS(=O)(=O)c1ccc(Cl)c([N+](=O)[O-])c1)c1ccccn1 (stereo not drawn)	0	4	0	38	71*	9
Cc1ccc(OCC(=O)NNc2c3ccccc3nc3ccccc23)cc1	7	19	2	72*	5	1
O=C(C[C@H]1CC[C@@H](NC(=O)C2CC2)[C@H](CO)O1)Nc1ccccc1	/	/	/	/	/	5
CCCNC(=O)Nc1ccc2c(c1)C(=O)N(C)C[C@H](OC)[C@@H](C)CN(C(=O)C1CCC1)[C@@H](C)CO2	/	/	/	/	/	-3
Fc1ccc(N/N=C/c2ccc(N3CCOCC3)cc2)c(F)c1	9	-39	0	45	70*	-7
COC(=O)C(=Cc1ccc(OCc2ccc([N+](=O)[O-])cc2)c(OC)c1)C(=O)OC	-1	13	0	91*	57*	/
O=c1cc(CSc2ccc(Cl)cc2)nc(-c2ccccc2)[nH]1	2	-2	0	4	-22	-2
COc1ccc2nc(SCC(=O)Nc3ccc4c(c3)OCCO4)[nH]c2c1	12	14	0	89*	69*	-8
Cc1ccc(N(CCC#N)C(=O)CCl)cc1C	5	2	2	56*	3	-1

Source: PubChem BioAssay
